Our source for the outcome and AC50 values is PubChem BioAssay (EPA / NIEHS).

Results filed as inconclusive are left out. The source made the active and inactive calls. Rule for the calls, unless noted: active = hit-call score of the fitted dose curve at least 0.9, where 1 is the maximum; inactive = score below 0.9.

The nature of assay [1]: CCTE_Shafer_MEA_dev_burst_rate: CCTE's Neural Network Formation Assay for Burst Rate, Shafer Lab (AID 2284042). The procedure, abridged: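 Primary rat cortical neurons on PEI-coated 48-well MEA plates (laminin added with cells at plating) (16 electrodes/well), exposed from plating to day 12, dosing renewed at DIV 5 and 9. Burst rate averaged over active electrodes, recorded DIV 5, 7, 9, 12, summarized as AUC; loss versus DMSO.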

Assay [2] in a line: CCTE_Shafer_MEA_dev_per_burst_interspike_interval: CCTE's Neural Network Formation Assay for Burst Interspike Interval, Shafer Lab (AID 2284044).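 Note: mean spike spacing inside bursts as AUC over recordings on days 5 7 9 12.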 The gist of the method:
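Spontaneous activity of maturing rat cortical networks is recorded on DIV 5, 7, 9 and 12 under chronic compound exposure beginning at plating. Endpoint: burst interspike interval well-mean, collapsed into trapezoidal AUC and fitted in the negative direction relative to DMSO.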

A short description of assay [3]: CCTE_Shafer_MEA_dev_burst_duration_mean: CCTE's Neural Network Formation Assay for Mean Burst Duration, Shafer Lab (AID 2284045). The gist of the method: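 Primary rat cortical neurons on 48-well 16-electrode MEA plates, exposed from day 0 with renewal at DIV 5 and 9; spontaneous activity recorded on days 5, 7, 9, 12. Well-mean burst duration across bursting electrodes, collapsed as trapezoidal AUC; DMSO baseline.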

A short description of assay [4]: CCTE_Shafer_MEA_dev_interburst_interval_mean: CCTE's Neural Network Formation Assay for Mean Interburst Interval, Shafer Lab (AID 2284046).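 Note: well-mean interburst interval of bursting electrodes as AUC over four recording days; curve fitted for decrease in interburst interval relative to DMSO.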 The gist of the method:
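Recordings on days 5, 7, 9 and 12 give well-mean interburst interval across actively bursting electrodes, summarized as area under the curve. Cultures: rat cortical neurons, continuous exposure from day 0, compound renewed at feeds; decrease analyzed versus DMSO.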

Assay [5] can be described thus: CCTE_Shafer_MEA_dev_inter_network_spike_interval_mean: CCTE's Neural Network Formation Assay for Mean Inter-network Spike Interval, Shafer Lab (AID 2284047).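 For AC50: potency for a decrease in mean inter-network spike interval below DMSO.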 The gist of the method: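 Primary rat cortical neurons on 16-electrode MEA wells, exposed from plating day 0 through DIV 12, compound renewed at DIV 5 and 9 media changes. Mean interval between network-spike peaks recorded DIV 5, 7, 9, 12; collapsed as trapezoidal AUC, fitted downward versus DMSO.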

Assay [6] can be described thus: CCTE_Shafer_MEA_dev_network_spike_number: CCTE's Neural Network Formation Assay for Number of Network Spikes, Shafer Lab (AID 2284048).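 Note: synchronized bursts across electrodes counted on days 5 7 9 12 and integrated as AUC.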 The procedure, abridged: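 Primary rat cortical neurons on PEI/laminin 48-well MEA plates, dosed from plating day 0 for 12 days, renewed at DIV 5 and 9. Network spike counts recorded DIV 5, 7, 9, 12, collapsed as trapezoidal AUC; DMSO baseline.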

Assay [7] can be described thus: CCTE_Shafer_MEA_dev_network_spike_peak: CCTE's Neural Network Formation Assay for Mean Number of Electrodes in Network Spike, Shafer Lab (AID 2284049).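 For AC50: fitted for loss of signal meaning fewer electrodes in network spikes than DMSO.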 The gist of the method: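 Network-spike peak electrode count from recordings on days 5, 7, 9 and 12 was combined as trapezoidal area under the curve. Rat cortical cultures were treated continuously from plating, with compound renewed at each feed (DIV 5, 9); fits versus DMSO.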

A short description of assay [8]: CCTE_Shafer_MEA_dev_spike_duration_mean: CCTE's Neural Network Formation Assay for Mean Spike Duration, Shafer Lab (AID 2284051).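 For AC50: potency for a decrease in mean network spike duration versus DMSO.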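 Note: mean network spike duration pooled as area under curve over DIV 5 to 12 recordings.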 The gist of the method:
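Primary rat cortical neurons on 16-electrode MEA wells (PEI-coated, laminin in plating drop), exposed from plating through DIV 12 with compound renewed at DIV 5 and 9. Mean network-spike duration recorded DIV 5, 7, 9, 12; trapezoidal AUC across days, DMSO baseline.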

Assay [9] is described as follows: CCTE_Shafer_MEA_dev_network_spike_duration_std: CCTE's Neural Network Formation Assay for Standard Deviation of Network Spike Duration, Shafer Lab (AID 2284052).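 Note: area under curve of spike duration SD across recording days 5 to 12; hits are decreases in network spike duration SD versus DMSO vehicle.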 The gist of the method:
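Primary rat cortical neurons on PEI-coated 16-electrode MEA wells, exposed from plating day 0 through day 12 with compound renewed at DIV 5 and 9. Network spike duration SD recorded on days 5, 7, 9, 12, collapsed as trapezoidal AUC; loss-of-signal fit versus DMSO.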

Assay [10] can be described thus: CCTE_Shafer_MEA_dev_per_network_spike_spike_number_mean: CCTE's Neural Network Formation Assay for Mean Number of Spikes in a Network Spike, Shafer Lab (AID 2284053).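 For AC50: fitted as decrease in spikes per network spike relative to DMSO.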 The procedure, abridged: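 Primary rat cortical neurons on 48-well, 16-electrode MEA plates were exposed from plating to DIV 12, with dosing renewed on DIV 5 and 9. Spikes per network spike (0.05 s peak window) were recorded on DIV 5, 7, 9 and 12 and collapsed as trapezoidal AUC versus DMSO.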

Assay [11] is described as follows: CCTE_Shafer_MEA_dev_per_network_spike_spike_percent: CCTE's Neural Network Formation Assay for Percent of Spikes in a Network Spike, Shafer Lab (AID 2284054). The procedure, abridged:
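Rat primary cortical neurons were grown on 48-well MEA plates (16 electrodes/well), exposed from plating day 0 through day 12, with treatment renewed on DIV 5 and 9. Percent of spikes within 0.05 s network-spike peaks was measured, summarised as AUC across days 5, 7, 9, 12.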

A short description of assay [12]: CCTE_Shafer_MEA_dev_mutual_information_norm: CCTE's Neural Network Formation Assay for Mutual Information Normalization, Shafer Lab (AID 2284091). The procedure, abridged:
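Primary rat cortical neurons on PEI-coated 48-well MEA plates, 1.5 x 10^5 cells/well, exposed from day 0 through day 12 with re-dosing at DIV 5 and 9. Mutual information between electrodes recorded days 5, 7, 9, 12; trapezoidal AUC, loss-of-signal fit versus DMSO.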

Assay [13] is described as follows: CCTE_Deisenroth_AIME_384WELL_CTox_Inactive: Cytotoxicity Assessment (CTOX) in CCTE's 384-well Estrogen Receptor Transactivation Assay without AIME metabolic competence (metabolism negative), Deisenroth Lab (AID 2284039; active = hit-call score of the fitted dose curve at least 0.9, where 1 is the maximum;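 note: cell viability via live-cell protease substrate cleaved to fluorescent probe; cells exposed 24 h to medium preincubated 2 h with alginate-water beads without S9; loss of fluorescence signal means loss of viability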). The procedure, abridged:
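VM7Luc4E2 cells, metabolism-negative arm: test chemicals (0.002–200 uM, 10 points) pre-incubated 2 h with alginate-water microspheres, then medium transferred to cells for 24 h. Viability read as protease-substrate cleavage to fluorescent probe; loss-of-signal, bidirectional fitting.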

Assay [14] has as its system DIO2 (gene 1734). The assay is described as follows: CCTE_GLTED_hDIO2: CCTE's human Deiodinase 2 (DIO2) Inhibition Assay, Great Lakes Toxicology and Ecology Division (GLTED) Lab (AID 2284050; active = hit-call score of the fitted dose curve at least 0.9, where 1 is the maximum). The gist of the method: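 Cell-free human DIO2 enzyme was incubated with test chemical for 3 h; iodide liberated from substrate was then quantified by the Sandell-Kolthoff reaction (absorbance), run in triplicate. Loss of signal versus DMSO baseline indicated inhibition.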

Assay [15] concerns DIO3 (gene 1735). The experiment in a line: CCTE_GLTED_hDIO3: CCTE's human Deiodinase 3 (DIO3) Inhibition Assay, Great Lakes Toxicology and Ecology Division (GLTED) Lab (AID 2284055; active = hit-call score of the fitted dose curve at least 0.9, where 1 is the maximum;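 note: potency is for inhibition seen as loss of released iodide signal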). The gist of the method: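 Cell-free assay with human DIO3 enzyme produced by adenovirus expression; enzyme incubated with test chemical for 3 hours. Liberated iodide then measured by Sandell-Kolthoff absorbance; loss of signal versus DMSO baseline indicates inhibition, run in triplicate.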

The nature of assay [16]: CCTE_Shafer_MEA_acute_LDH: CCTE's Lactate Dehydrogenase Assay for Cytotoxicity in the Neural Acute Assay, Shafer Lab (AID 2284086; active = hit-call score of the fitted dose curve at least 0.9, where 1 is the maximum;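 note: active means LDH release rises above DMSO vehicle level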). The gist of the method: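 Primary rat cortical neurons on 48-well MEA plates, treated on day 13 or 15 post-plating. After the 40-min recording with compound, medium LDH release was read by absorbance at 490 nm. Gain of signal was fitted against DMSO negative control.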

Assay [17] is described as follows: CCTE_Shafer_MEA_dev_AB: CCTE's Alamar Blue Assay for Cytotoxicity in the Neural Network Formation Assay, Shafer Lab (AID 2284083; active = hit-call score of the fitted dose curve at least 0.9, where 1 is the maximum;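 note: twelve days of exposure from plating with re-dosing on DIV 5 and 9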). The gist of the method: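 Primary rat cortical neurons on PEI-coated 48-well MEA plates, 1.5 x 10^5 cells/well in laminin drop; compound exposure from day 0 of plating for twelve days, renewed at medium changes on DIV 5 and 9. Viability read as resazurin reduction by fluorescence, relative to DMSO.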
On the technique in general: Alamar Blue is a resazurin reagent that responds to reducing activity.

A short description of assay [18]: CCTE_Shafer_MEA_dev_LDH: CCTE's Lactate Dehydrogenase Assay for Cytotoxicity in the Neural Network Formation Assay, Shafer Lab (AID 2284068; active = hit-call score of the fitted dose curve at least 0.9, where 1 is the maximum;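 note: exposure for twelve days from plating with re-dosing on DIV 5 and 9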). The procedure, abridged:
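Primary rat cortical neurons were plated on PEI/laminin MEA plates and exposed from day 0 for twelve days, with compound renewed at DIV 5 and 9. Cytotoxicity was determined by spectrophotometric LDH assay relative to DMSO.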

Take `NC(=O)NO`: the result in assay [1], in assay [2], in assay [3], in assay [4], in [5] and in assay [6] was inactive. Further, the call in assay [7], in [8], in assay [9], in assay [10], in assay [11] and in assay [12] was inactive.

In the case of `CCOC(=O)c1ccc(C2CCC(NC[C@H](O)COc3ccc(O)c(NS(C)(=O)=O)c3)CC2)cc1` (some centres undefined), the AC50 – broadly, the concentration at which the activity in the assay is half-maximal – in assay [13] is 128000 nM (active); in assay [14], 105000 nM (active); in assay [15], 126000 nM (active). Also, the outcome in assay [16] was inactive.

With `Cn1cnc([N+](=O)[O-])c1Sc1ncnc2nc[nH]c12`, in assay [16], the compound was called inactive.

Turning to `CCCN(C1CCN(C(=O)C2CCNCC2)CC1)[C@@H]1CCc2ccc(OC)cc2C1`, the result in assay [16] was inactive.

`Clc1nc(Cl)c(Cl)c(Cl)c1Cl`: the AC50 was 14800 nM (active) in [14] and 920 nM (active) in assay [15].

For the compound `CC[C@H]1CC[C@H](NCc2cc3c(cc2OC)[C@H]2C[C@H]2C(=O)N3C)[C@H](c2ccccc2)N1`, the call in assay [16] was inactive.

Turning to `Cc1[nH]cnc1C[C@H]1CCc2c(C)c3ccccc3n2C1=O`, the compound was classed as inactive in assay [16].

Take `Cn1c(=O)c2c(ncn2C)n(C)c1=O`: the result in assay [13], in assay [1], in [2], in assay [3], in assay [4] and in [5] was inactive. Also, the call in assay [6], in assay [7], in assay [8], in [9], in [10] and in [11] was inactive. Besides, the result in assay [12] was inactive.

Regarding `CC[C@H]1OC(=O)[C@H](C)[C@@H](O[C@H]2C[C@@](C)(OC)[C@@H](O)[C@H](C)O2)[C@H](C)[C@@H](O[C@@H]2O[C@H](C)C[C@H](N(C)C)[C@H]2O)[C@](C)(O)C[C@@H](C)C(=O)[C@H](C)[C@@H](O)[C@]1(C)O`, the compound was called inactive in assay [1], in [2], in assay [3], in assay [4], in assay [5] and in assay [6]. The result in assay [7], in assay [8], in assay [9], in assay [10], in [11] and in [17] was inactive. The result in assay [16] and in [12] was inactive.

In the case of `CCC(C)(C)C(=O)O[C@H]1C[C@@H](C)C=C2C=C[C@H](C)[C@H](CC[C@@H]3C[C@@H](O)CC(=O)O3)[C@H]21`, the outcome in assay [1], in assay [2], in assay [3], in [6], in assay [9] and in [16] was inactive. Also, the compound was called inactive in assay [12]. Also, the AC50 in assay [4] was 887 nM (active); in assay [5] it was 506 nM (active); in assay [7] it was 688 nM (active); in [14], 64500 nM (active); in assay [8] it was 1030 nM (active); in assay [10] it was 1100 nM (active). In addition, the concentration at half-maximal activity (AC50) in [11] was 844 nM (active); in [15], 97800 nM (active); in assay [18], 368 nM (active); in assay [17], 1750 nM (active).

`On1ccccc1=S`: the compound was classed as inactive in [13] and in [16].

For the compound `CCCCC(CC)COC(=O)CCCCCCCCC(=O)OCC(CC)CCCC` (centres undefined), the result in assay [16] was inactive.

On to `Nc1nc2ncc(CNc3ccc(C(=O)N[C@@H](CCC(=O)O)C(=O)O)cc3)nc2c(=O)[nH]1`, for which the compound was classed as inactive in [1], in assay [2], in assay [3], in [4], in assay [5] and in [6]. For the same compound, the compound was classed as inactive in assay [7], in [8], in assay [9], in assay [10], in [11] and in [18]. The result in assay [12] was inactive.

In the case of `CC(C)=CCCC(C)=CC=O`, the values for the concentration at half-maximal activity (AC50) in assay [14] and in [15] were 100000 nM (active) and 31300 nM (active), respectively. The compound was called inactive in assay [16].

With `O=C1CCC(N2C(=O)c3ccccc3C2=O)C(=O)N1` (centres undefined), the compound was classed as inactive in assay [1], in assay [2], in [3], in assay [4], in [5] and in assay [6]. For the same compound, the outcome in assay [7], in [8], in [9], in assay [10], in [11] and in assay [18] was inactive. In [12], the compound was called inactive.

As to `O=C(O)CCN(C1(C(=O)NO)CCCC1)S(=O)(=O)c1ccc(Oc2ccc(F)cc2)cc1`, the outcome in [16] was inactive.
